The whole screen tested about 320,000 compounds, of which about 8,000 (2.5%) were called active. The sample as a whole holds a higher share of actives than the screen did. A number with no mark means an inactive call. Rule as the data show it: active = activation above about 47%; inactive = the rest.
target: Aryl hydrocarbon receptor (Homo sapiens) (UniProt P35869); experiment: AHR activators, primary screen, cell-based, luminescence, luciferase reporter, human (AID 2796); conditions: AHR-responsive luciferase reporter cells, at 5 µM, hits give high values;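 also: 0% = vehicle wells and 100% = reference agonist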
Sequence (P35869 whole entry, looked up): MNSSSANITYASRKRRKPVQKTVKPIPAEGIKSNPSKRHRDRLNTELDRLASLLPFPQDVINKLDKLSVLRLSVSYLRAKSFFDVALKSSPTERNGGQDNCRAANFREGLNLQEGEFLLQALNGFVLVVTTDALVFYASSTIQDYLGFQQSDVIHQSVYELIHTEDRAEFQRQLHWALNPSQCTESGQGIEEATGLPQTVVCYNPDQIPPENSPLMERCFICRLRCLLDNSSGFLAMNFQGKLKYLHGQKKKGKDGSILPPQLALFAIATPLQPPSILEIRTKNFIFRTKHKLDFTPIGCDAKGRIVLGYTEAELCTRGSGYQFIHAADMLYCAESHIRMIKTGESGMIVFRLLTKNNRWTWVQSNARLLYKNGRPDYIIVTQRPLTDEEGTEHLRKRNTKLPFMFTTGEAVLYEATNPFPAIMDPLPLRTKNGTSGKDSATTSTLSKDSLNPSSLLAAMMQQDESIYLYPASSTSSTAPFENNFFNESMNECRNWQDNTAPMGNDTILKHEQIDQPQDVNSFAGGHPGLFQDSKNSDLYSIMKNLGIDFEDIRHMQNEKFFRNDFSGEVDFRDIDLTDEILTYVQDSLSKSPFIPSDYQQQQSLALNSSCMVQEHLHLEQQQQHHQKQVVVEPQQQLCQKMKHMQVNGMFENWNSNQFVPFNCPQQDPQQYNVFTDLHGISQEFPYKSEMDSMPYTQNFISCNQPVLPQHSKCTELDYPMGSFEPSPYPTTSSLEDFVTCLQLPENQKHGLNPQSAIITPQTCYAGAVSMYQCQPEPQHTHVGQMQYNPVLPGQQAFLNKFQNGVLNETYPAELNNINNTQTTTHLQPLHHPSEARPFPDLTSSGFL

Row | Compound | activation
1 | COc1cc(NC(=O)COC(=O)c2cnc(C)cn2)c(C)cc1[N+](=O)[O-] | 49.4% (active)
2 | O=C(C[C@@H]1C/C=C\CCC(=O)OC[C@@H]2CCCN2C1=O)NCCO | 2.28%
3 | COc1ccccc1/C=C/C(=O)NC(=S)N1CCOCC1 | 43%
4 | CCc1ccccc1N(CC(=O)NCC1CCCO1)C(=O)CCC(=O)Nc1nccs1 (stereo not drawn) | -2.18%
5 | O=C(O)c1ccccc1-c1ccccc1C(=O)NCCc1ccccc1 | -1.22%
6 | Cc1cccc2cc(C#N)c(N3CCCC3)nc12 | 51.3% (active)
7 | COc1cc(C=NNC(=O)c2cccnc2)ccc1OC(=O)c1ccccc1F | 7.39%
8 | Cc1cs/c(=N\N=C\c2ccc(O)cc2)n1Cc1ccco1 | 59.4% (active)
9 | COc1ccccc1C(=O)COC(=O)COc1ccc(C#N)cc1 | -0.13%
10 | O=C(Nc1ccccc1)c1cc2ccccc2[nH]1 | 160% (active)
11 | O=C(Cc1ccc([N+](=O)[O-])cc1)Nc1ccc(C(=O)N2CCOCC2)cc1 | 0.42%
12 | Cc1cc2c(=O)n(C)c(SCC(=O)c3cc4ccccc4o3)nc2s1 | 15.9%
13 | COc1ccccc1NC(=O)CCCc1c[nH]c2ccccc12 | 6.67%
14 | COc1cccc(OC)c1C(=O)Nc1nnc(C(C)C)s1 | 15.7%
15 | CC1C(=O)Nc2ccccc2N1C(=O)c1ccc(F)cc1F (stereo not drawn) | 3.47%
16 | CCOC(=O)C(=Cc1ccccc1OC)C(=O)OCC | -3.1%
17 | CCOC(=O)CNC(=O)N1c2ccccc2Sc2ccccc21 | -1.17%
18 | Cc1ccc(N2C(=O)N3[C@@H]4c5ccccc5OC[C@@H]4[C@@H](c4ccccc4)[C@@]3(C)C2=O)cc1 | 0.11%
19 | Cc1cc(C(=O)NNC(=O)CCC2CCCCC2)c(C)o1 | 1.65%
20 | CCn1c(CN2C(=O)CSc3ccccc32)n[nH]c1=S | 1.51%
21 | COc1ccc(OCc2cc(C(=O)N3CCCC3)no2)c2ccccc12 | 50.9% (active)

Row | Compound | activation
22 | CCc1ccc(C(=O)OCC(=O)NCC(F)(F)F)cc1 | 1.13%
23 | Oc1ccc(C2Nc3cccc4cccc(c34)N2)cc1 | 9.92%
24 | COc1ccc(N2CCN(C(=O)Cn3cnc4sc(C)c(S(=O)(=O)N5CCOCC5)c4c3=O)CC2)cc1 | -4.91%
25 | Cc1ccc(C(=O)OCC(=O)N2CC(C)CC(C)C2)cc1S(=O)(=O)N1CCCCC1 (stereo not drawn) | 0.38%
26 | N#Cc1ccc(C2N=C(c3ccccc3)NO2)cc1 (stereo not drawn) | 0.8%
27 | O=C(CCN1C(=O)[C@H]2CC=CC[C@H]2C1=O)NCc1nc(-c2ccccc2)no1 | 1.79%
28 | Cc1cc2ncn(CCCCOc3ccccc3)c2cc1C | -0.22%
29 | COc1ccc(Br)cc1C(=O)NC(=S)Nc1cc(-c2nc3ccccc3[nH]2)ccc1C | 36.6%
30 | O=C(c1cncc(Br)c1)N1CCN(c2ccc([N+](=O)[O-])cc2)CC1 | 52.5% (active)
31 | COc1ccc(Cl)cc1NC(=O)CN(C)C(=O)c1cc2ccccc2cc1OC | 19.4%
32 | Cc1ccc(C)c(NC(=O)COC(=O)CSc2ccccc2)c1 | -0.94%
33 | CCCc1cc(-c2nc(-c3ccc(C)cc3)cs2)ccn1 | 23.7%
34 | CCN(c1ccc(NC(=O)COC(=O)CCc2nc3ccccc3n2-c2ccccc2)cc1)C(C)C | -1.26%
35 | CCOC(=O)C1(S(=O)(=O)c2ccc(Cl)cc2)CCN(Cc2ccccc2)CC1 | 0.91%
36 | c1ccc(-c2cc(-c3nnc4sc(-c5ccccn5)nn34)[nH]n2)cc1 | -8.07%
37 | CCCCC(CC)CNCc1cccn1CCN1CCOCC1 (stereo not drawn) | 1.27%
38 | CCNCCC(=O)N1c2ccccc2Sc2ccc(NC(=O)OCC)cc21 | 12.7%
39 | COc1ccc(/C=C(\C#N)c2c[nH]c3ccccc23)cc1 | 53.6% (active)
40 | CC1=CC=CC2=N/C(=N\S(=O)(=O)c3ccc(F)cc3F)c3ccccc3CN12 | 68.7% (active)
41 | Cn1c(=O)c2c(SCC(=O)N3CCOCC3)nc(C3CC3)nc2n(C)c1=O | 7.71%
42 | C[C@H](CO)N1C[C@H](C)[C@H](CN(C)C(=O)Nc2ccc(C(F)(F)F)cc2)Oc2c(NC(=O)c3ccncc3)cccc2C1=O | 5.42%

Row | Compound | activation
43 | COc1ccc2c(C)cc(SCC(=O)NCC3CCCO3)nc2c1 (stereo not drawn) | 17.6%
44 | C/C(=N\Nc1nc(Nc2ccccc2)nc(N2CCOCC2)n1)c1cccs1 | 56.8% (active)
45 | O=C(NCCCn1ccnc1)c1cc(Br)c(Br)s1 | 57.3% (active)
46 | O=C(CCN1C(=O)c2ccccc2C1=O)NCCCn1ccnc1 | 6.16%
47 | CCN(CC)C(=O)c1sc2nc(-c3ccccc3)ccc2c1N | 76.4% (active)
48 | CCN(CC(=O)Nc1ccc(OC)cc1)C(=O)CSCc1ccc(C)cc1 | 0.1%
49 | C=CCOc1c(Br)cc(/C=N\n2nnnc2N)cc1OC | 115% (active)
50 | CCCCOc1ccc(C(=O)NCC(=O)OCC(=O)N2CCN(S(=O)(=O)c3ccc(C)cc3C)CC2)cc1 | 0.36%
51 | COC(=O)c1ccc(COC(=O)CNC(=O)c2cccc(OC)c2)o1 | 0.14%
52 | CCn1c2ccccc2c2cc(NC(=O)COC(=O)c3cc(S(=O)(=O)N4CCCCC4)ccc3Cl)ccc21 | 34.2%
53 | COc1cccc2sc3cc(NCC[C@@H]4CCCN4C)ccc3c(=O)c12 | 72.2% (active)
54 | CCC(c1nnnn1Cc1ccco1)N(CCc1ccccc1)Cc1cc2cccc(C)c2[nH]c1=O (stereo not drawn) | 19.4%
55 | O=C(CCc1c[nH]c2ccccc12)NCCOc1ccccc1 | 2.6%
56 | Cc1cc(C)cc(NC(=S)NCc2ccc(F)cc2)c1 | 4.28%
57 | CCC(C)NC(=O)C1CCC(=O)N1Cc1ccc(C)cc1 (stereo not drawn) | 4.04%
58 | CCOC(=O)c1cc(C#N)c(N2CCCCC2)nc1-c1ccccc1 | 13.2%
59 | Cc1ccc(C2Nc3cccc4cccc(c34)N2)cc1 | 30.3%
60 | Cc1ccccc1Nc1nnc(SCC(=O)c2cc3ccccc3o2)s1 | 26.2%
61 | COc1ccccc1C(=O)Nc1ccc(NC(=O)c2ccco2)c(C)c1 | 40.4%
62 | CC(C)n1ncc2c(C(=O)Nc3ccc(CC#N)cc3)cc(C3CC3)nc21 | 89.9% (active)
63 | N#CC(=C1CCCC1)c1nc(-c2ccc(Cl)cc2)cs1 | 4.95%
